Inconclusive results are not listed. A number with no mark means an inactive call. Calls of active or inactive are those of the source. Calls come from the whole dose curve; as a rule, active = well fitted inhibition curve with a large enough effect; inconclusive = small, poorly fitted or top-dose-only effect; inactive = flat fitted curve, though single readings scatter. *1 amine or outer side, *2 acyl side, *3 side chain or, on linkers, in order; H or OH if unused. Where a SMILES comes first, the peptide text is derived from it. [ ]: non-standard residue; d: D form. X13 = O=C(C(CC(O)CO)O[*:1])[*:2]; NMeV = CN[CH](C(=O)O)C(C)C; NMeA = CN[CH](C)C(=O)O; βAla = NCCC(=O)O
molecular target: Phospholipid hydroperoxide glutathione peroxidase GPX4 (Homo sapiens) (UniProt P36969); assay: Primary qHTS Assay for Inhibitors of Recombinant Selenoprotein Glutathione Peroxidase 4 (GPX4) (AID 1845192); settings: recombinant GPX4, GR-coupled NADPH fluorescence, 15 min; series mostly up to 27.8 µM; activity change, negative = inhibition: at the top concentration; note: nearly all actives have a fitted effect of over 65% in size
Sequence (P36969 whole entry, looked up): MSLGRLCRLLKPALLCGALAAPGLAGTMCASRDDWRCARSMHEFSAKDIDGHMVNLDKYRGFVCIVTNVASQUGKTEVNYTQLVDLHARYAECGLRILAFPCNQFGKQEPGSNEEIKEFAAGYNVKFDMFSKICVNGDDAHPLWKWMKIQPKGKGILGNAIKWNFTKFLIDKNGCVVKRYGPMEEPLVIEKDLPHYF
Description: Assay Provider: Elias S.J. Arner MD PhD.
Department of Medical Biochemistry and Biophysics
Karolinska Institutet, Solna, Stockholm, Sweden
Selenoprotein glutathione peroxidases (GPX), like the ubiquitously expressed GPX1 and the ferroptosis modulator GPX4, enact their antioxidant activities by reducing hydroperoxides using glutathione. […] GPX1 and GPX4 inhibitors have thus shown promise as anti-cancer agents. Existing inhibitors are often promiscuous, or modulate GPX activity only indirectly, so novel direct inhibitors identified through screening against GPX1 and GPX4 could be valuable. Here, we developed optimized glutathione reductase (GR)-coupled GPX assays for the biochemical high-throughput screen (HTS) of almost 12,000 compounds with known mechanisms of action. Initial hits were triaged using a GR counter-screen, assessed for isoform specificity using a separate GPX2 assay, and were assessed for general selenocysteine-targeting activity using a thioredoxin reductase (TXNRD1) assay. With this suite of assays, we identified novel GPX1/GPX2- and GPX4-specific inhibitors and can here present a validated pipeline for future discovery research for selenoprotein-targeting agents.
SEQUENCE No. (e.g., 1, 2, 3, etc.); […] (e.g., Cells, Incubation, Reagent, etc.); VALUE; DESCRIPTION.
1; Reagent 1; 3 uL; 333.33 nM GPx4 enzyme or no enzyme control in 1536-well, black, solid Greiner assay plate.
2; Compound; 25 nL; Kalypsis pin tool (Wako USA) equipped with a 1536-well pin head.
3; Incubation; 30 min; room temperature.
4; Reagent 2; 1 uL; 500 nM GR, 5 mM GSH, 2.5 mM NADPH solution
5; Reagent 3; 1 uL; 2.5 mM CHP in 50% EtOH.
6; Detection; Fluorescence; ViewLux microplate reader, excitation 340 nm and emission 450 nm.
7; Incubation; 15 min; room temperature.
8; Detection; Fluorescence; ViewLux microplate reader, excitation 340 nm and emission 450 nm.
NOTES (numbers refer to Sequence numbers above)
1. 3 µL of 333.33 nM GPX4 and 0.016% BSA in assay buffer (50 mM Tris-HCl, 2 mM EDTA (pH 7.5), 150 mM NaCl) was added to columns 3-48 of 1536-well plates using a BioRAPTR Flying Reagent Dispenser (Let's Go Robotics (LGR), Carlsbad, CA). A no-enzyme control (0.01% BSA in TES assay buffer) was added to columns 1-2.
2. 25 nL, library and DMSO controls were added to each well with a pin tool (Kalypsys).
3. The assay plates were incubated for 30 minutes at room temperature.
4. 1 µL of master mix (500 nM glutathione reductase (GR), 5 mM reduced glutathione (GSH), 2.5 mM NADPH in assay buffer) was added.
5. 1 µL of cumene hydroperoxide (CHP) ([2.5 mM] in 50% EtOH) was then added within 5 minutes to initiate the reaction. Final concentrations were: 200 nM GPX4, 1 mM GSH, 0.5 mM CHP, 0.5 mM NADPH, 100 nM GR, 0.01% BSA.
6. Initial fluorescence readout (t=0) at 340/450 nm was measured using a ViewLux multimodal detector (PerkinElmer, Waltham, MA).
8. Endpoint fluorescence readout (t=15) at 340/450 nm was measured 15 min after room temperature incubation.

| Compound | activity change, negative = inhibition | outcome |
| --- | --- | --- |
| CC1=CCC(O)C2(C)CCC3C(C)C(=O)OC3C12 (stereo not given) | -23.1% [at 50 µM] |  |
| CCCN1CCC[C@@H](c2cccc(S(C)(=O)=O)c2)C1 | 4.27% [at 50 µM] |  |
| CC1=CC(=O)C(=C(C)C)CC2C(C)(O)CCC12O (stereo not given) | -0.221% [at 50 µM] |  |
| C=Cc1ccc(O[C@@H]2O[C@H](CO[C@@H]3O[C@@H](C)[C@H](O)[C@@H](O)[C@H]3O)[C@@H](O)[C@H](O)[C@H]2O)cc1 | -2.33% |  |
| C/C=C/C=C/C=C/C(=O)O[C@@H]1[C@@H](OC)C2=C(C(=O)N(C(CCC(=O)O)C(=O)O)C2)[C@@]2(C)CCCC(C)(C)[C@H]12 (stereo not given in full) | 2.65% |  |
| COC(=O)C1=CO[C@@H](O[C@@H]2O[C@H](CO)[C@@H](O)[C@H](O)[C@H]2O)[C@@H]2C(CO)=CC[C@H]12 | 2.51% |  |
| NCCCCN(Cc1nc2ccccc2[nH]1)[C@H]1CCCc2cccnc21 | 5.33% |  |
| C/C=C/C1OC2=C(C(=O)OC2(C)O)C(O)C1O (stereo not given) | -2.51% [at 50 µM] |  |
| CC1CCC2(C(=O)OC3OC(CO)C(O)C(O)C3O)CCC3(C)C(=CCC4C5(C)CCC(O)C(C)(CO)C5CCC43C)C2C1(C)O (stereo not given) | 4.99% [at 15.3 µM] |  |
| Cc1c(Cc2ccc3ccccc3n2)c2cc(F)ccc2n1CC(=O)O | -0.41% [at 50 µM] |  |
| C=C1CC[C@@H]2C(C)(C)CCC[C@@]2(C)[C@@H]1CC/C(=C/C(=O)OC)COC(C)=O | -1.88% |  |
| C=C1C[C@]23C[C@H]1CC[C@H]2[C@]1(C)CC[C@H](O)[C@@](C)(C(=O)O)[C@H]1[C@@H]3C(=O)O | -10.4% |  |
| C=C1C2(C)CC3C4(C)C=CC(=O)OC(C)(C)C4CCC3(C)C1(C(=O)OC)C(=O)C(C)(O)C2=O (stereo not given) | -6.16% |  |
| C=C1CC[C@@H]2[C@](C)(CO)[C@H](O[C@@H]3O[C@H](CO)[C@@H](O)[C@H](O)[C@H]3O)CC[C@@]2(C)[C@@H]1C/C=C1/C(=O)OC[C@H]1O | -4.21% |  |
| CC1CCC2(NC1)OC1C(O)C3C4CCC5CC(O[C@@H]6O[C@H](CO)[C@@H](O)[C@H](O)[C@H]6O[C@@H]6O[C@@H](C)[C@H](O)[C@@H](O)[C@H]6O)CCC5(C)C4CCC3(C)C1C2C (stereo not given in full) | -13.3% [at 15.3 µM] |  |
| CC(C)c1ccc2c(c1)C(O)CC1C(C)(C(=O)O)CCCC21C (stereo not given) | -6.6% |  |
| CC(C)c1c(NC(=O)Nc2ccc(Cl)cc2)c(=O)n(-c2ccccc2)n1C | 1.34% [at 50 µM] |  |
| CC1(C)CC[C@]2(C(=O)O[C@@H]3O[C@H](CO)[C@@H](O)[C@H](O)[C@H]3O)CC[C@]3(C)C(=CCC4[C@@]5(C)C[C@@H](O)[C@H](O)[C@@](C)(CO)C5[C@H](O)C[C@]43C)C2[C@@H]1O (stereo not given in full) | -0.341% [at 15.3 µM] |  |
| O=C(NC1Cc2ccccc2N(C[C@@H](O)CO)C1=O)c1cc2cc(Cl)sc2[nH]1 (stereo not given in full) | -8.73% [at 50 µM] |  |
| C=C[C@H]1[C@H](O[C@@H]2O[C@H](CO)[C@@H](O)[C@H](O)[C@H]2O)OC=C(C(=O)OC)[C@H]1CC=O |  | inactive |

| Compound | activity change, negative = inhibition | outcome |
| --- | --- | --- |
| COc1ccc(C(=O)OC2C3C=COC(OC4OC(CO)C(O)C(O)C4O)C3C3(CO)OC23)cc1OC (stereo not given) | 2.76% |  |
| CC/C=C\C(O)C(O)C1=C(C)C(=O)C2(O1)C(=O)NC(OC)(C(=O)c1ccccc1)C2O (stereo not given) | -13% |  |
| Cc1ccc2[nH]c(=O)c(C3=NN(C(=O)CCC(=O)O)C(c4ccc(Br)cc4)C3)c(-c3ccccc3)c2c1 (stereo not given) | -23.5% [at 50 µM] |  |
| COc1cc(CC2COC(c3ccc(OC4OC(CO)C(O)C(O)C4O)c(OC)c3)C2CO)ccc1O (stereo not given) |  | inactive |
| COc1cc(C(=O)OCC2=CCC3C(C(=O)O)=COC(O[C@@H]4O[C@H](CO)[C@@H](O)[C@H](O)[C@H]4O)C23)ccc1O (stereo not given in full) | -6.14% |  |
| C/C=C/C=C/C=C/C(=O)O[C@@H]1C=C(CO)[C@](O)(CO)[C@@]2(C)CCCC(C)(C)[C@H]12 | -22.7% |  |
| C[C@@H]1O[C@@H](O[C@H]2[C@H](OC(=O)[C@]34CCC(C)(C)C[C@H]3C3=CCC5[C@@]6(C)CC[C@H](O[C@@H]7O[C@H](CO[C@@H]8OC[C@H](O)[C@H](O)[C@H]8O[C@@H]8OC[C@@H](O)[C@H](O)[C@H]8O)[C@@H](O)[C@H](O)[C@H]7O)C(C)(C)C6CC[C@@]5(C)[C@]3(C)C[C@H]4O)O[C@H](CO)[C@@H](O)[C@@H]2O)[C@H](O[C@@H]2O[C@H](CO)[C@@H](O)[C@H](O)[C@H]2O)[C@H](O)[C@H]1O[C@@H]1OC[C@@H](O)[C@H](O[C@@H]2OC[C@@H](O)[C@H](O)[C@H]2O)[C@H]1O (stereo not given in full) |  | inactive [at 9.73 µM] |
| O=C(NC/C=C/CN1CCN(c2cccc(Cl)c2Cl)CC1)c1ccc(-c2ccccn2)cc1 | -0.931% [at 50 µM] |  |
| C[C@]1(O)CC[C@@H]2C(C(=O)O)=CO[C@@H](O[C@@H]3O[C@H](CO)[C@@H](O)[C@H](O)[C@H]3O)[C@@H]21 |  | inactive |
| C/C(=C\CC/C(C)=C/CC[C@]1(C)CCc2cc(O)cc(C)c2O1)CC/C=C(\C)C(=O)O | -17.5% |  |
| CNc1nc(C)nc(N[C@H]2CCC[C@@H](C(=O)NCc3ccc(C#N)cc3C(F)(F)F)C2)n1 | 1.46% [at 50 µM] |  |
| O=C(O)[C@H](Cc1ccccc1)Oc1ccc(-c2ccccc2)cc1 | 11.4% [at 50 µM] |  |
| NC[C@@H]1O[C@@H](O[C@@H]2[C@@H](O[C@@H]3O[C@H](CO)[C@@H](O)[C@H]3O)[C@H](O)[C@@H](N)C[C@H]2N)[C@@H](N)[C@H](O)[C@H]1O |  | inactive [at 9.73 µM] |
| C=C1CC[C@@]2(OC1)O[C@H]1CC3[C@@H]4CC=C5C[C@H](O[C@H]6OC[C@@H](O)C(O)[C@@H]6O[C@@H]6O[C@@H](C)[C@H](O)[C@@H](O[C@@H]7O[C@H](CO)[C@@H](O)[C@H](O)[C@H]7O)[C@H]6O)C[C@@H](O)[C@]5(C)C4CC[C@]3(C)[C@H]1[C@@H]2C (stereo not given in full) | -6.68% [at 15.3 µM] |  |
| Cc1ccc(C)c(S(=O)(=O)n2cnc3ccccc32)c1 | 2.98% [at 50 µM] |  |
| CCC(C)C1NC(=O)C2CCCN2C(=O)C(CC(O)CO)OC(=O)CCNC(=O)C(C)N(C)C(=O)C(C(C)C)N(C)C1=O (stereo not given) (cyclo([X13]PI[NMeV][NMeA][βAla]); configuration not given here) | -7.72% [at 15.3 µM] |  |
| CC1(C)[C@@H]2CC=C(CO[C@@H]3O[C@H](CO[C@@H]4OC[C@H](O)[C@H](O)[C@H]4O)[C@@H](O)[C@H](O)[C@H]3O)[C@H]1C2 |  | inactive |
| C[C@@H]1O[C@@H](O[C@H]2[C@H](OC(=O)[C@]34CCC(C)(C)C[C@H]3C3=CCC5[C@@]6(C)C[C@@H](O)[C@@H](O[C@@H]7O[C@H](CO)[C@@H](O)[C@H](O)[C@H]7O)[C@@](C)(CO)C6[C@H](O)C[C@@]5(C)[C@]3(C)CC4)OC[C@H](O)[C@@H]2O)[C@H](O)[C@H](O[C@@H]2OC[C@](O)(CO)[C@H]2O)[C@H]1O[C@@H]1OC[C@@H](O)[C@H](O[C@H]2O[C@H](C)[C@@H](O)[C@H](O)[C@@H]2O)[C@H]1O (stereo not given in full) | 2.57% [at 9.73 µM] |  |
| COc1cc(C)c(C(=O)OC2C(C)OC(OC3CCC(C)C4C3C=C(C)C3/C(C)=C\CC/C(C)=C/C5(C)C=C(C(=O)O)C(C)CC56OC(=O)/C(=C(\O)C34C)C6=O)C(O)C2O)c(OC)c1 (stereo not given) | -3.21% [at 15.3 µM] |  |
| CC(CC(C)O[C@@H]1O[C@H](CO)[C@@H](O)[C@H](O)[C@H]1O)OC(=O)/C=C/c1ccc(O)cc1 (stereo not given in full) |  | inactive |
